# GDH-TPI counter: inhibits GDH-TPI coupling enzymes, artifact for Mtb FBA screen. hit rate 1.2% among 360,000. GDH-TPI coupled enzyme counterscreen, NADH absorbance. AID 588335. inhibition, % at 4.8 µM; in the data active = inhibition above about 30%;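 also: 0% = DMSO wells and 100% = wells lacking the enzyme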
# PrPC TRFRET: inhibitors of human cell surface prion protein PrPC; inhibition, % at 13.8 µM; hit rate 0.43% among 370,000; AID 720596; P04156; TR-FRET read-out; in the data active = inhibition above about 24%; also: 0% = median of the test wells and 100% = reference compound wells
# TcdB GH inh: blocks C. difficile toxin B glycohydrolase activity. P18177. TcdB glycohydrolase enzymatic assay, plate reader. AID 652162. inhibition, % at 9.99 µM. hit rate 0.24% among 350,000; in the data active = inhibition above about 10%
# Y pestis TopoI: inhibitors of Yersinia pestis topoisomerase I | Y. pestis Topo-I cleavage product accumulation, plate reader | activity, % at 10 µM | hit rate 0.064% among 360,000 | AID 504884; in the data active = activity above about 50%, passing the limit was not always enough
# Mtb FBA inh: inhibits M. tuberculosis FBA enzyme. purified M. tuberculosis FBA, fluorescence read-out. inhibition, % at 1 µM. hit rate 2.3% among 360,000. AID 588726; in the data active = inhibition above about 27%;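 also: 0% = vehicle and 100% = reference inhibitor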
# Active calls of the source: *; . = not tested or not shown; + = active, no number. In the library only some 3.2% were active in any assay of this set; here they are far more common.
SMILES,GDH-TPI counter,PrPC TRFRET,TcdB GH inh,Y pestis TopoI,Mtb FBA inh
Cc1cc(N2CCCC2=O)ccc1S(=O)(=O)Nc1c(C)nn(C)c1C,-1,17,-5,-5,-1
Cn1c(=O)c2cc(NC(=O)Cc3ccccc3F)ccc2n1Cc1ccc(Cl)cc1,4,11,0,15,133*
Cc1cc(C)nc(N/N=C/C=C/c2ccccc2)n1,34*,6,.,-2,-3
CCC(=O)N(C)C[C@H]1Oc2cc(-c3ccncc3)ccc2S(=O)(=O)N([C@@H](C)CO)C[C@@H]1C,.,.,0,.,.
O=C(COc1ccc2c3c(c(=O)oc2c1)CCC3)NCC(O)c1ccccc1 (stereo unspecified),2,4,1,-8,3
Cc1nc(N)c(C#N)c(-c2cccnc2)c1-c1ccccc1,9,-1,-3,2,4
O=C(C1CC1)N1C[C@@H]2[C@H](c3ccccc31)[C@@H](CO)N2C(=O)c1cccc(F)c1,.,.,-1,.,.
COC(=O)c1cnn(-c2ccccc2)c1/C=N/NC(=S)Nc1ccccc1,18,-6,2,7,2
CS(=O)(=O)c1ccc(-c2sc3ccccc3c2C#CCCO)cc1,32*,-20,0,26,17
CCc1c(C)c2cc(Cl)c(O)c(CN(C)C)c2oc1=O,32*,10,-3,-1,.
CO[C@@H]1CN(C)C(=O)c2cc(NC(=O)NC3CCCCC3)ccc2OC[C@@H](C)N(C(C)=O)C[C@@H]1C,.,.,0,.,.
O=C1CN(C(=O)COC(=O)c2ccccc2NCc2ccco2)c2ccccc2N1,14,4,.,2,61*
O=C(O)CSc1ncnc2sc(-c3ccccc3)cc12,19,10,-6,9,6
O=C(c1ccccc1)N1CC[C@@H]2[C@@H](CO)Nc3ccc(-c4ccccc4F)cc3[C@@H]21,.,.,-1,.,.
COc1ccc(-c2nc(C#N)c(N3CCOCC3)o2)cc1OC,12,-3,.,-4,+
N#Cc1nc(-c2ccc(F)cc2)oc1N1CCC(C(N)=O)CC1,19,2,-2,2,+
O=C1CC(N2CCN(c3ccc(O)cc3)CC2)C(=O)N1Cc1cccs1 (stereo unspecified),5,2,.,0,-1
Cc1cc(=O)oc2c3c(cc(OCC(=O)NCc4ccccc4)c12)OC(C)(C)CC3,27,8,0,34,150*
COc1ccc(NC(=O)N(C)C[C@@H]2OCCCC[C@@H](C)Oc3ccc(NC(=O)Nc4ccc5c(c4)OCO5)cc3C(=O)N([C@H](C)CO)C[C@@H]2C)cc1,.,.,1,.,.
Cn1c(=O)c2cc(NC(=S)NC3CCCCC3)ccc2n1Cc1ccc(Cl)cc1,3,7,1,10,24
C[C@@H]1CN([C@@H](C)CO)C(=O)c2c(c3ccccc3n2C)-c2ccccc2CO[C@@H]1CN(C)C,.,.,20*,.,.
CN(c1ccccc1)c1ccc(/C=C(/CCC(=O)O)c2nc3ccccc3s2)cc1[N+](=O)[O-],32*,-12,1,26,-7
CCC(=O)NC[C@@H]1[C@H](c2ccccc2)[C@H](CO)N1C(=O)C1CC1,.,.,-13,.,.
O=c1c(-c2ccccc2)c(O)c2c(n1-c1ccccc1)CCCC2,-4,-4,.,1,3
Cn1c(=NN=Cc2ccccc2OCCO)sc2ccccc21,32*,-20,0,-1,3
SMILES,GDH-TPI counter,PrPC TRFRET,TcdB GH inh,Y pestis TopoI,Mtb FBA inh
C[C@H]1CN([C@@H](C)CO)C(=O)c2cc(NC(=O)CCN3CCOCC3)ccc2O[C@@H]1CN(C)S(=O)(=O)c1ccc(Cl)cc1,.,.,0,.,.
Cc1ccc(/C=N/NC(=O)c2ccccn2)s1,32*,-11,1,-9,0
Cc1noc(C)c1NC(=O)Nc1ccc2c(c1)C(=O)N([C@H](C)CO)C[C@@H](C)[C@H](CN(C)C)OCCCC[C@@H](C)O2,.,.,-3,.,.
C=CC[C@@]1(C(=O)OC)N=C(c2ccc(OCCCO)cc2)O[C@@H]1c1ccccc1,.,.,1,.,.
Cc1ccc(-c2ccc(/C=N/NC(=O)Cc3nnc(N)s3)o2)cc1Cl,29,-9,0,17,2
COc1ccc(C(=O)/C=C/c2ccc3c(c2)OCCO3)cc1,36*,-8,7,0,2
Cc1ccc2nc(-c3ccc(SCC(=O)O)nc3)[nH]c2c1,53*,-4,.,55*,+
COc1cc(C2C(C#N)=C(N)N(Nc3ccccc3)C3=C2C(=O)CC(C)(C)C3)ccc1OCc1ccccc1 (stereo unspecified),7,5,.,25,6
CCOC(=O)c1ccc(NCCOC)c([N+](=O)[O-])c1,-4,-17,1,-1,-5
C/C(=N\NS(=O)(=O)c1ccc(C)c([N+](=O)[O-])c1)c1cc2ccccc2o1,41*,-4,.,6,-3
CC(C)NC(=O)N1CC[C@@H]2[C@@H](CO)N(C)c3ccc(-c4ccc(F)cc4)cc3[C@@H]21,.,.,12*,.,.
Nc1nnc(CC(=O)N/N=C\c2ccc(-c3cccc(Cl)c3)o2)s1,33*,-8,1,11,-3
CSCC[C@H](NC(=O)COc1cc2c(c3oc(=O)c(C)c(C)c13)CCC(C)(C)O2)C(=O)O,9,6,0,1,+
CC(=O)N1CC(=O)N2[C@H](C1)[C@@H](c1ccc(C#CC(C)C)cc1)[C@@H]2CO,.,.,1,.,.
Nc1c(Br)cc2c3c(cccc13)-c1ccccc1-2,.,2,0,.,.
COc1cc(/C=N/NC(=O)CCN2CCCCC2)ccc1O,11,10,10*,-6,4
Cc1ccc(C(=O)NN2C(=O)C3C4C=CC(C4)[C@@H]3C2=O)cc1 (stereo partly specified),7,-3,0,-10,4
COc1ccc(-c2cnc3c(c2)C(=O)N([C@@H](C)CO)C[C@H](C)[C@H](CN(C)C(=O)C2CCCCC2)O3)cc1,.,.,12*,.,.
COc1cc(/C=N/Nc2cc(C)nc(NS(=O)(=O)c3ccc(C)cc3)n2)ccc1O,54*,3,0,8,-1
O=[N+]([O-])c1ccccc1-c1ccc(/C=N/n2cnnc2)o1,27,-17,.,4,-3
CN(C)C(=O)[C@@H]1[C@@H](CO)[C@@H]2Cn3c(ccc(-c4ccncc4)c3=O)[C@@H]2N1Cc1ccccc1F,.,.,0,.,.
COc1ccccc1-c1cc(C(F)(F)F)c(C#N)c(=O)[nH]1,10,7,2,-4,+
O=C(CC(=O)c1c(F)cccc1Cl)c1ccccc1O,33*,-9,0,-6,10
Cc1ccc(S(=O)(=O)N[C@@H]2C=C[C@@H](CC(=O)NCc3ccncn3)O[C@@H]2CO)cc1,.,.,-1,.,.

# Bioassay records (PubChem BioAssay)
